TDP1 cell CPT = qHTS for Inhibitors of human tyrosyl-DNA phosphodiesterase 1 (TDP1): qHTS in cells in presence of CPT. chicken DT40 Tdp1-/-;hTDP1 cells + 20 nM CPT, ATP luminescence, 48 h. Potency, µM (titrated, usually from 46.2 µM), inactives show at the highest dose activity change, negative = growth inhibition, hits mostly inhibitors. 12% of 420,000 active. AID 686979, 2013; also: nearly all actives have a fitted effect of over 55% in size
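Cell growth measured by CellTiter-Glo luminescence after a minimum 48 h, 37 C compound exposure with 20 nM CPT in Tdp1-knockout DT40 cells stably expressing hTDP1, seeded 400/well; qHTS titration format.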
HT1080NT lethal = qHTS for induction of synthetic lethality in tumor cells producing 2HG: qHTS for the HT-1080-NT fibrosarcoma cell line; HT-1080-NT fibrosarcoma viability, CellTiter-Glo ATP luminescence, 48 h; Potency, µM (top dose mostly 46.1 µM), for inactives: top-dose activity, negative = less viability, most hits filed as cytotoxic; 1.6% of 360,000 active; AID 686970, 2013;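 also: NT is the 2HG producing partner of a matched IDH1 knockdown line; 0% = DMSO-treated cells and -100% = media-only wells without cells; nearly all actives have a fitted effect of over 55% in size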
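A 48-hour cytotoxicity screen used HT-1080-NT cells plated 2 hours before compound delivery. ATP-based CellTiter-Glo luminescence measured viability, normalized to DMSO and no-cell controls.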
KB-3-1 cytotox = qHTS assay for MDR1-selective chemotherapeutics: Primary screen using the parental adenocarcinoma cell KB-3-1; KB-3-1 viability, CellTiter-Glo ATP luminescence, 72 h; Potency, µM (doses to about 46.1 µM), most hits filed as cytotoxic; 1.4% of 400,000 active; also: nearly all actives have a fitted effect of over 60% in size
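72 h, 37 °C compound treatment of KB-3-1 parental cells; CellTiter-Glo added, 10 min, luminescence read. Data corrected against DMSO-only plates and normalized before curve fitting.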
KB-V1 MDR tox = qHTS assay for MDR1-selective chemotherapeutics: Primary screen using the drug-selected MDR subline cells KB-V1 | KB-V1 MDR cells viability, CellTiter-Glo, 72 h | Potency, µM (highest dose often 46.1 µM), most hits filed as cytotoxic | 3.4% of 400,000 active | AID 1347076, 2019; also: nearly all actives have a fitted effect of over 60% in size
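Potencies derive from concentration-effect curves fitted to normalized luminescence (CellTiter-Glo) of KB-V1 cells treated for 72 h at 37 degrees C in phenol-red-free DMEM containing 10% FBS.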
HT1080 IDH1KD tx = qHTS for induction of synthetic lethality in tumor cells producing 2HG: qHTS for the HT-1080-IDH1KD cell line. HT-1080 IDH1 knockdown viability, ATP luminescence, 48 h. Potency, µM (top dose mostly 46.1 µM), without a hit: at the highest dose activity, negative = toxicity, hits mostly cytotoxic. AID 686971, 2013. 2% of 360,000 active;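 also: 0% = DMSO wells and -100% = cell-free medium wells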
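HT-1080-IDH1KD cells (IDH1 knocked down), 750/well in RPMI with 5% FBS, treated with compound 48 h at 37 degrees C. Viability by CellTiter-Glo luminescence, normalised to DMSO and no-cell wells; concentration-response curves classed.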
TDP1 cell noCPT = qHTS for Inhibitors of human tyrosyl-DNA phosphodiesterase 1 (TDP1): qHTS in cells in absence of CPT | Potency, µM (highest dose often 46.2 µM), inactives show top-dose activity change, negative = growth inhibition, most hits filed as inhibitors | 15% of 420,000 active | DT40 Tdp1-/- hTDP1 cells, no CPT, ATP luminescence, 48 h; also: nearly all actives have a fitted effect of over 55% in size
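Luminescent ATP content (CellTiter-Glo) served as the growth readout. Knockout chicken DT40 cells expressing human TDP1 were exposed to compounds without camptothecin for a minimum 48 hr at 37 °C.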
An asterisk follows results filed as active. This is a sample that favours compounds with a hit; in the whole collection about 19% have one here. Calls follow the shape of the dose curve; as a rule, active = well fitted curve in the direction sought with a large enough effect; inconclusive = small, poorly fitted or top-dose-only effect, or another doubt; inactive = no such curve, though single readings can be large; an effect the other way counts as inactive or inconclusive. Unless noted, % is scaled to controls: 0 for no effect and ±100 for the full control effect; potency is read from the fitted curve at half-maximal effect.

Results for CN(Cc1ccc(OC(F)F)cc1)C(=O)c1ccccc1Sc1ccccc1C#N ?
TDP1 cell CPT: inconclusive; HT1080NT lethal: -4.5%; KB-3-1 cytotox: inactive; KB-V1 MDR tox: inconclusive; HT1080 IDH1KD tx: -0.7%; TDP1 cell noCPT: inconclusive

What do the screens show for `CS(=O)(=O)c1ccc(C2=C(CNC(=O)c3cccnc3)[C@H]3CC[C@@H](C2)N3Cc2ccco2)cc1`?
TDP1 cell CPT: 15.7%; HT1080NT lethal: 13.2%; KB-3-1 cytotox: inactive; KB-V1 MDR tox: inactive; HT1080 IDH1KD tx: 10.7%; TDP1 cell noCPT: -4.3%

Results for O=C1c2ccccc2-n2nnc(-c3ccccc3)c2C2c3cc(Br)ccc3CCN12 (stereo not given) ?
TDP1 cell CPT: -15.6%; HT1080NT lethal: 16.5%; KB-3-1 cytotox: inactive; KB-V1 MDR tox: inactive; HT1080 IDH1KD tx: 13.7%; TDP1 cell noCPT: inconclusive

Results for CCCCC1(CCCC)C(=O)NC(=Nc2cccc(C)c2)NC1=O ?
TDP1 cell CPT: 16.4µM*; HT1080NT lethal: inconclusive; KB-3-1 cytotox: inconclusive; KB-V1 MDR tox: inconclusive; HT1080 IDH1KD tx: 18.4µM*; TDP1 cell noCPT: 18.4µM*

Results for C[C@]12CCC(=O)C=C1CC[C@@H]1C2CC[C@]2(C)C(=O)CCC12 (stereo not given in full) ?
TDP1 cell CPT: -10.3%; HT1080NT lethal: 4.7%; KB-3-1 cytotox: inactive; KB-V1 MDR tox: inactive; HT1080 IDH1KD tx: 7.8%; TDP1 cell noCPT: -15.7%

How did COc1ccc(C2=C(C(C)=O)Sc3nnc(-c4ccc(Cl)cc4)n3N2C(C)=O)cc1OC do in these assays?
TDP1 cell CPT: 4.11µM*; TDP1 cell noCPT: 2.31µM*

Results for COc1ccc2nc(NC(=O)CCc3nc(C4=CCN(C)CC4)no3)sc2c1 ?
TDP1 cell CPT: -24.0%; HT1080NT lethal: 12.8%; KB-3-1 cytotox: inactive; KB-V1 MDR tox: inactive; HT1080 IDH1KD tx: 6.0%; TDP1 cell noCPT: -26.4%

What do the screens show for `O=c1[nH]c2ccccc2c(=O)n1-c1ccc(Cl)c(Cl)c1`?
TDP1 cell CPT: inconclusive; TDP1 cell noCPT: -14.5%

Results for O=c1[nH]cc(COCC(F)(F)C(F)(F)C(F)(F)F)c(=O)[nH]1 ?
TDP1 cell CPT: -12.7%; HT1080NT lethal: 0.5%; KB-3-1 cytotox: inactive; KB-V1 MDR tox: inactive; HT1080 IDH1KD tx: 10.5%; TDP1 cell noCPT: -14.3%

Results for O=C(Nc1ccccc1)OC1CN=C(N[N+](=O)[O-])NC1 (stereo not given) ?
TDP1 cell CPT: -19.8%; HT1080NT lethal: 18.2%; KB-3-1 cytotox: inconclusive; KB-V1 MDR tox: inactive; HT1080 IDH1KD tx: -8.2%; TDP1 cell noCPT: -2.1%

How did COc1ccc(CN2Cc3cc(-c4ccccc4)ccc3-n3nncc3C2)cc1 do in these assays?
TDP1 cell CPT: inconclusive; HT1080NT lethal: 0.5%; KB-3-1 cytotox: inactive; KB-V1 MDR tox: inactive; HT1080 IDH1KD tx: 0.2%; TDP1 cell noCPT: inconclusive

What do the screens show for `CCCc1cc(N2CCN(c3ccc(OC)cc3)CC2)n2cnnc2n1`?
TDP1 cell CPT: 16.4µM*; KB-3-1 cytotox: inconclusive; KB-V1 MDR tox: inactive; TDP1 cell noCPT: 11.6µM*

Results for CCc1ccc(NC(=O)c2ccc3oc(=O)n(Cc4ccccc4)c3c2)cc1 ?
TDP1 cell CPT: inconclusive; KB-3-1 cytotox: inconclusive; KB-V1 MDR tox: inactive; TDP1 cell noCPT: 18.4µM*

What do the screens show for `CC12CCC3C(CCC4CC(=O)OCC43C)C1CCC2O` (stereo not given)?
TDP1 cell CPT: 2.6%; HT1080NT lethal: -0.2%; KB-3-1 cytotox: inactive; KB-V1 MDR tox: inconclusive; HT1080 IDH1KD tx: -12.2%; TDP1 cell noCPT: -5.3%
